We go through 3 molecules from PubChem BioAssay (EPA / NIEHS).

What all share (conditions): mRNA level, 48 h; actives raise or lower the signal
Read-out in one experiment: CYP2C9 (gene 1559)
Nature of the experiment: LTEA_HepaRG_CYP2C9: Life Technologies and Expression Analysis (LTEA) Assay for CYP2C9 using HepaRG (AID 2283484). In a few lines: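 Differentiated human HepaRG cells were exposed 48 h in serum-free induction medium to eight half-log concentrations up to 100 uM in 0.5% DMSO. CYP2C9 mRNA was measured by qRT-PCR, normalized to ACTB, GAPDH and POLR2A, and fitted bidirectionally against DMSO.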

Read-out in the next experiment: CYP2E1 (gene 1571)
Kind of experiment: LTEA_HepaRG_CYP2E1: Life Technologies and Expression Analysis (LTEA) Assay for CYP2E1 using HepaRG (AID 2283485). In outline:
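Human liver line HepaRG, plated 48 h, then serum-free induction medium + chemical x 48 h; 8-pt CRC from 100 uM, half-log, 0.5% DMSO, n=2. Readout: CYP2E1 mRNA qRT-PCR vs ACTB/GAPDH/POLR2A; bidirectional fit vs DMSO.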

Read-out in the next experiment: CYP4A11 (gene 1579)
Nature of the experiment: LTEA_HepaRG_CYP4A11: Life Technologies and Expression Analysis (LTEA) Assay for CYP4A11 using HepaRG (AID 2283486). In a few lines:
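CYP4A11 transcript levels were quantified by TaqMan qRT-PCR after HepaRG human liver cells were treated for 48 hours with test chemicals (top 100 uM, half-log dilutions, 0.5% DMSO). Gain or loss of signal was fitted relative to DMSO.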

Read-out in experiment [1]: Cytochrome P450 3A4 (Homo sapiens) (UniProt P08684)
Nature of the experiment: LTEA_HepaRG_CYP3A4: Life Technologies and Expression Analysis (LTEA) Assay for CYP3A4 using HepaRG (AID 2283487). In a few lines: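 In a human hepatic line (HepaRG), duplicate wells were treated 48 h with up to 100 uM chemical in half-log dilutions. Endpoint: CYP3A4 mRNA induction or loss relative to 0.5% DMSO vehicle, by qRT-PCR.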

Read-out in experiment [2]: DNA damage-inducible transcript 3 (DDIT3), DDIT3 (gene 1649)
Nature of the experiment: LTEA_HepaRG_DDIT3: Life Technologies and Expression Analysis (LTEA) Assay for DNA damage-inducible transcript 3 (DDIT3) using HepaRG (AID 2283488). In a few lines:
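HepaRG plated 48 h, switched to serum-free induction medium, dosed 48 h (100 uM top, half-log, 8 pts, 0.5% DMSO, n=2); RNA isolated; DDIT3 by qRT-PCR; bidirectional curve fit vs DMSO.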

Read-out in experiment [3]: Pro-epidermal growth factor (Homo sapiens) (UniProt P01133)
Nature of the experiment: LTEA_HepaRG_EGF: Life Technologies and Expression Analysis (LTEA) Assay for Epidermal growth factor (EGF) using HepaRG (AID 2283489). In outline:
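qRT-PCR readout of EGF transcript after 48 h chemical exposure of HepaRG cells; eight concentrations from 100 uM down in half-log steps, duplicate wells, 0.5% DMSO vehicle. Bidirectional curve fitting against DMSO baseline.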

Read-out in experiment [4]: Early growth response protein 1 (EGR1) transcription factor, EGR1 (gene 1958)
Nature of the experiment: LTEA_HepaRG_EGR1: Life Technologies and Expression Analysis (LTEA) Assay for Early growth response protein 1 (EGR1) transcription factor using HepaRG (AID 2283490). In outline:
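Differentiated human HepaRG cells in serum-free induction medium were exposed in duplicate for 48 h to eight concentrations (top 100 uM, half-log steps) in 0.5% DMSO. EGR1 mRNA was quantified by qRT-PCR, normalized to ACTB, GAPDH and POLR2A, and fitted bidirectionally versus DMSO.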

Read-out in experiment [5]: Ezrin (EZR), EZR (gene 7430)
Nature of the experiment: LTEA_HepaRG_EZR: Life Technologies and Expression Analysis (LTEA) Assay for Ezrin (EZR) using HepaRG (AID 2283491). In outline:
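Gain or loss of EZR mRNA is scored relative to 0.5% DMSO in human HepaRG cultures treated 48 h with test chemicals in duplicate, eight half-log concentrations from 100 uM.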

Read-out in another experiment: CYP3A5 (gene 1577)
Nature of the experiment: LTEA_HepaRG_CYP3A5: Life Technologies and Expression Analysis (LTEA) Assay for CYP3A5 using HepaRG (AID 2283493). In outline:
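HepaRG plated 48 h, switched to serum-free induction medium, chemicals added 48 h (max 100 uM, half-log, 0.5% DMSO). RNA isolated; CYP3A5 by TaqMan qRT-PCR. Gain/loss vs DMSO.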

Read-out in experiment [6]: Fatty Acid-Binding Protein 1 (FABP1), FABP1 (gene 2168)
Kind of experiment: LTEA_HepaRG_FABP1: Life Technologies and Expression Analysis (LTEA) Assay for Fatty Acid-Binding Protein 1 (FABP1) using HepaRG (AID 2283494). In outline:
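Differentiated human HepaRG cells were exposed in duplicate for 48 h in serum-free induction medium to 8-point half-log concentration series topping at 100 uM in 0.5% DMSO. FABP1 mRNA measured by TaqMan qRT-PCR, normalized to ACTB/GAPDH/POLR2A; bidirectional fit versus DMSO.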

Read-out in experiment [7]: Cytochrome P450 7A1 (Homo sapiens) (UniProt P22680)
Kind of experiment: LTEA_HepaRG_CYP7A1: Life Technologies and Expression Analysis (LTEA) Assay for Cytochrome P450 7A1 (CYP7A1) using HepaRG (AID 2283496). In outline:
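HepaRG cells plated 48 h, then switched to serum-free induction medium and exposed in duplicate for 48 h to 8-point half-log series from 100 uM in 0.5% DMSO. CYP7A1 mRNA by qRT-PCR (TaqMan), normalized to ACTB/GAPDH/POLR2A; bidirectional fit versus DMSO.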

Read-out in experiment [8]: Glutathione S-Transferase (GSTA2), GSTA2 (gene 2939)
Nature of the experiment: LTEA_HepaRG_GSTA2: Life Technologies and Expression Analysis (LTEA) Assay for Glutathione S-Transferase (GSTA2) using HepaRG (AID 2283497). In outline:
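Human HepaRG cells, plated 48 h, then exposed in serum-free induction medium for 48 h to eight half-log concentrations up to 100 uM in 0.5% DMSO, duplicate. GSTA2 mRNA by qRT-PCR, normalized to ACTB/GAPDH/POLR2A; bidirectional fit versus DMSO.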

Read-out in experiment [9]: Glutamate-cysteine ligase catalytic (GCLC), GCLC (gene 2729)
Nature of the experiment: LTEA_HepaRG_GCLC: Life Technologies and Expression Analysis (LTEA) Assay for Glutamate-cysteine ligase catalytic (GCLC) using HepaRG (AID 2283498). In outline:
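Differentiated human HepaRG cells, plated 48 h then switched to serum-free induction medium, were exposed in duplicate for 48 h to 8 half-log concentrations topping at 100 uM in 0.5% DMSO. GCLC mRNA was quantified by qRT-PCR against ACTB, GAPDH and POLR2A.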

Read-out in experiment [10]: growth arrest and DNA damage 45 (GADD45G), GADD45G (gene 10912)
Kind of experiment: LTEA_HepaRG_GADD45G: Life Technologies and Expression Analysis (LTEA) Assay for growth arrest and DNA damage 45 (GADD45G) using HepaRG (AID 2283499). In outline:
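HepaRG, 48 h exposure, top 100 uM, half-log 8-point series, 0.5% DMSO vehicle, duplicates. Readout: GADD45G transcript by qRT-PCR (Fluidigm array), housekeeping-normalised (ACTB/GAPDH/POLR2A). Bidirectional curve fit vs DMSO baseline.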

Read-out in experiment [11]: Glutamate-cysteine ligase regulatory (GCLM), GCLM (gene 2730)
Nature of the experiment: LTEA_HepaRG_GCLM: Life Technologies and Expression Analysis (LTEA) Assay for Glutamate-cysteine ligase regulatory (GCLM) using HepaRG (AID 2283500). In outline: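 Cells were plated, cultured 48 h, switched to serum-free induction medium, then dosed in duplicate for 48 h at eight half-log concentrations up to 100 uM. RNA was then profiled by qRT-PCR; gain or loss versus DMSO was fitted.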

Read-out in experiment [12]: Glutathione S-transferase M3 (GSTM3), GSTM3 (gene 2947)
Kind of experiment: LTEA_HepaRG_GSTM3: Life Technologies and Expression Analysis (LTEA) Assay for Glutathione S-transferase M3 (GSTM3) using HepaRG (AID 2283501). In a few lines:
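qRT-PCR read-out of GSTM3 transcript, normalized to three housekeeping genes, from human HepaRG cells after 48 h chemical exposure. Eight-point half-log series, top 100 uM, 0.5% DMSO vehicle; gain or loss fitted relative to DMSO baseline.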

Read-out in experiment [13]: Cytochrome P450 3A7 (Homo sapiens) (UniProt P24462)
Nature of the experiment: LTEA_HepaRG_CYP3A7: Life Technologies and Expression Analysis (LTEA) Assay for CYP3A7 using HepaRG (AID 2283492). In a few lines:
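CYP3A7 transcript levels were read by TaqMan qRT-PCR on Fluidigm arrays after 48 h chemical exposure of human HepaRG cells, with housekeeping-gene normalisation. Eight half-log concentrations up to 100 uM in 0.5% DMSO were tested in duplicate.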

Read-out in experiment [14]: Cytochrome P450 4A22 (Homo sapiens) (UniProt Q5TCH4)
Nature of the experiment: LTEA_HepaRG_CYP4A22: Life Technologies and Expression Analysis (LTEA) Assay for Cytochrome P450 4A22 (CYP4A22) using HepaRG (AID 2283495). In a few lines: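 HepaRG, 48 h post-plating -> serum-free induction medium; dosed 48 h, duplicate, 8 conc. (100 uM top, half-log), 0.5% DMSO. Readout: CYP4A22 mRNA by qRT-PCR, ACTB/GAPDH/POLR2A normalization; gain/loss fit relative to DMSO.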

Read-out in experiment [15]: Heat shock 70 kDa protein 1 (HSPA1A), gene 3303
Kind of experiment: LTEA_HepaRG_HSPA1A: Life Technologies and Expression Analysis (LTEA) Assay for Heat shock 70 kDa protein 1 (HSPA1A) using HepaRG (AID 2283502). In a few lines: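 Readout is HSPA1A transcript level by microfluidic qRT-PCR, normalized to three housekeeping genes and analysed for gain or loss of signal relative to 0.5% DMSO. Human HepaRG cultures received test chemicals for 48 h at up to 100 uM.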

Molecules are shown by their SMILES. Activity calls are given as the source filed them. The calls were made as follows: active = hit-call score of the fitted dose curve at least 0.9, where 1 is the maximum; inactive = score below 0.9.

Broadly, the AC50 is the concentration at which the activity in the assay is half-maximal.

Sequence of Cytochrome P450 3A4 (Homo sapiens) (P08684 whole entry, looked up): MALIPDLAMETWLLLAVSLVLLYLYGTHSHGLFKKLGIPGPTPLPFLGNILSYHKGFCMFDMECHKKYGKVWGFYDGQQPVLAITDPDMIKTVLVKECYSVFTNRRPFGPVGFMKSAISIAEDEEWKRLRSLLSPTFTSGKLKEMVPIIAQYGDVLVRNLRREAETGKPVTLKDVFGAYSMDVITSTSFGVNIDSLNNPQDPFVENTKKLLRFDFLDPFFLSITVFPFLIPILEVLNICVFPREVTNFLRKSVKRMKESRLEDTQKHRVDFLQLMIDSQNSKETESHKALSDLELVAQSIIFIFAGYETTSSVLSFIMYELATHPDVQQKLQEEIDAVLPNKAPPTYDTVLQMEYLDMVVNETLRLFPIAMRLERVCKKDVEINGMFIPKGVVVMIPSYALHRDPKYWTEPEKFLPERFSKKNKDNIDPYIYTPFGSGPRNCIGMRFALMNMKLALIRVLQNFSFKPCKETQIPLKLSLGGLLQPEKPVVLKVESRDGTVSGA
Sequence of Cytochrome P450 3A7 (Homo sapiens) (P24462 whole entry, looked up): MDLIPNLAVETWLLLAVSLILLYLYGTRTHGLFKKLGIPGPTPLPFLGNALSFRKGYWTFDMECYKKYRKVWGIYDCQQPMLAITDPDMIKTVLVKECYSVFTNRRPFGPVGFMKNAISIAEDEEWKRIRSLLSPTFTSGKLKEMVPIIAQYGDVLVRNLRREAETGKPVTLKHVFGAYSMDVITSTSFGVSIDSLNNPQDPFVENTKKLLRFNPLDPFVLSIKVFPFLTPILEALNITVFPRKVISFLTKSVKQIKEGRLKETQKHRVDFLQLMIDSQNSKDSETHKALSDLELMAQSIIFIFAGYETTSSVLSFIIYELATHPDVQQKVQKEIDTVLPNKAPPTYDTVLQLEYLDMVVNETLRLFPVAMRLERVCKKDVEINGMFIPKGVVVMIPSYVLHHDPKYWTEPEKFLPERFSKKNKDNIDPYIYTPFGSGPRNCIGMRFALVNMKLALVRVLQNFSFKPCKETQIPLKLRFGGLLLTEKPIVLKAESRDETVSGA

`CCNS(=O)(=O)C(F)(F)C(F)(F)C(F)(F)C(F)(F)C(F)(F)C(F)(F)C(F)(F)C(F)(F)F`: the molecule was classed as inactive (with CYP2C9 (gene 1559); in [1]; in experiment [2]; in experiment [3]; in experiment [5]; with CYP3A5 (gene 1577)). Moreover, the result in experiment [9], in experiment [11] and in experiment [12] was inactive. The AC50 in the experiment with CYP2E1 (gene 1571) was 48.2 µM (active); with CYP4A11 (gene 1579), 12 µM (active); in experiment [4] it was 35.6 µM (active); in [6] it was 59.3 µM (active); in [7], 48.2 µM (active); in experiment [8], 48.2 µM (active). Further, in [10], the AC50 was 36.6 µM (active).
Take `CC(C)(C)C(O)(CCc1ccc(Cl)cc1)Cn1cncn1` (stereo unspecified): the AC50 with CYP2C9 (gene 1559) is 85.9 µM (active); with CYP2E1 (gene 1571), 50 µM (active); in the experiment with CYP4A11 (gene 1579), 55.2 µM (active); in experiment [1], 2.86 µM (active); in experiment [4], 90.1 µM (active); in experiment [13], 2.43 µM (active). Moreover, the AC50 in experiment [6] was 11.5 µM (active); in [14], 57 µM (active); in experiment [7] it was 50 µM (active); in experiment [8], 76.4 µM (active); in [10] it was 50 µM (active); in [11] it was 50 µM (active). The call (in experiment [3]; in [5]; with CYP3A5 (gene 1577); in experiment [9]; in [12]; in experiment [15]) was inactive.
Regarding `ClC1=C(Cl)[C@]2(Cl)[C@H]3[C@H]([C@@H]4C=C[C@H]3C4)[C@@]1(Cl)C2(Cl)Cl`, the molecule was called inactive (with CYP2C9 (gene 1559); in experiment [2]; in [3]; in experiment [4]; in [5]; in the experiment with CYP3A5 (gene 1577)). For the same molecule, the outcome in experiment [8], in experiment [9], in experiment [10] and in experiment [15] was inactive. Moreover, the AC50 in the experiment with CYP2E1 (gene 1571) is 23 µM (active); in the experiment with CYP4A11 (gene 1579) it was 29.6 µM (active); in experiment [1] it was 4.36 µM (active); in experiment [6] it was 6.01 µM (active); in experiment [14], 29.1 µM (active); in experiment [7] it was 19.4 µM (active). Moreover, the AC50 in experiment [11] was 12.7 µM (active).
